# Experiments:
# Conditions in all cases: concentration: 1 μM, replicates: in singlicate; n = 1
# ERK1 = test system: T1, ERK1
# T1 construct: gene MAPK3
# ERK2 = test system: T2, ERK2
# T2 construct: gene MAPK1
# ERK3 = test system: T3, ERK3
# T3 construct: gene MAPK6
# ERK4 = test system: T4, ERK4
# T4 construct: gene MAPK4
# ERK5 = test system: T5, ERK5
# T5 construct: gene MAPK7
# ERK8 = test system: T6, ERK8
# T6 construct: gene MAPK15
# ERN1 = test system: ERN1
# FAK = test system: T7, FAK
# T7 construct: gene PTK2
# FER = test system: FER
# FES = test system: FES
# FGFR1 = test system: FGFR1
# FGFR2 = test system: FGFR2
# FGFR3 = test system: FGFR3
# FGFR4 = test system: FGFR4
# FGR = test system: FGR
# FLT1 = test system: FLT1
# FLT3-autoinhibited = test system: FLT3-autoinhibited
# FLT3 = test system: FLT3
# FLT4 = test system: FLT4
# FRK = test system: FRK
# 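Also: KINOMEscan kinase panel screen.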
SMILES,%Inh (ERK1) [%],%Inh (ERK2) [%],%Inh (ERK3) [%],%Inh (ERK4) [%],%Inh (ERK5) [%],%Inh (ERK8) [%],%Inh (ERN1) [%],%Inh (FAK) [%],%Inh (FER) [%],%Inh (FES) [%],%Inh (FGFR1) [%],%Inh (FGFR2) [%],%Inh (FGFR3) [%],%Inh (FGFR4) [%],%Inh (FGR) [%],%Inh (FLT1) [%],%Inh (FLT3-autoinhibited) [%],%Inh (FLT3) [%],%Inh (FLT4) [%],%Inh (FRK) [%]
CN(c1ccc2c(c1)nc(NCc1ccccc1)n2C)c1ccnc(Nc2ccc(CS(C)(=O)=O)cc2)n1.Cl [GW811603],0,3,0,0,1,6,1,23,4,0,100,27,0,0,33,96.9,58,98.8,99.9,86
CN(C)CCOc1ccc(-c2cc(-c3ccc(Cl)c(O)c3)c(-c3ccncc3)[nH]2)cc1.Cl.Cl [SB-684387],0,0,0,40,13,7,39,0,10,10,0,1,30,15,73,0,17,0,1,82
COC(=O)Nc1nc2cc(Oc3ccc(NC(=O)Nc4cccc(SC)c4)cc3)ccc2[nH]1.Cl [GW697999],0,0,0,8,0,55,0,0,13,0,11,5,0,0,47,98.9,22,99.3,86,48
Cc1ccc(NC(=O)c2ccc(Cl)c(Cl)c2)cc1-c1ccc(C(=O)Nc2ccncc2)cc1 [GSK1398460],5,2,0,13,0,0,0,0,34,0,0,0,14,6,26,70,14,5,57,82
Cc1nn2c(=O)cc(N3CCO[C@H](C)C3)nc2n1Cc1cccc(Cl)c1Cl [GSK2373693],0,0,0,19,0,26,0,0,8,0,6,12,12,63,6,33,13,0,18,5
COc1cccc(-c2nc(-c3ccccc3)[nH]c2-c2ccncc2)c1 [SB-610250],0,0,4,21,14,0,20,0,0,0,0,0,0,5,14,32,5,0,7,28
Fc1cc(Cl)ccc1Nc1ccnc2cc(-c3ccc(CN4CCSCC4)o3)ccc12 [GW560106],17,0,0,0,0,0,6,0,37,0,47,34,11,19,90.8,87,0,72,91.6,86
O=C1NC(=O)C(c2ccccc2Cl)=C1Nc1cccc(Cl)c1 [SB-342409],10,0,68,17,0,61,26,10,0,0,0,4,16,94.1,22,11,0,0,0,15
Cn1cc(-c2ccc3c(c2)CCN3C(=O)Cc2cc(F)cc(C(F)(F)F)c2)c2c(N)ncnc21 [GSK2635225],15,0,0,24,0,8,6,11,34,0,26,0,11,33,35,39,13,90,30,18
COc1cccc(C2=C(Nc3cccc(O)c3)C(=O)NC2=O)c1 [SB-390771],3,0,6,26,0,16,0,0,0,2,0,29,28,19,33,22,0,3,20,11
Cc1ccc(O)cc1Nc1ccnc2ccc(C(C)(C)C)cc12 [GW856805],2,0,9,6,9,13,27,34,21,12,14,28,0,0,94.9,26,0,11,35,98.9

# — article PMC5540273 (PLoS ONE, 2017)
